Assay results from PubChem BioAssay AID720553 (National Center for Advancing Translational Sciences (NCATS), 2013).
About 3,300 (0.97%) of roughly 340,000 compounds were called active. This excerpt belongs to a sample that is enriched for actives. Unmarked numbers belong to inactive results.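 How the source made its calls: active means maximum activity change below -70%; inconclusive means maximum activity change from -70% to -50%; inactive means maximum activity change above -50%.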

Test system: Potassium voltage-gated channel subfamily H member 2, brain isoform KCNH2 3.1 (human)
Assay: qHTS for Inhibitors of KCHN2 3.1: Mutant qHTS
Settings: U2OS KCNH2 3.1, thallium flux FluxOr; active compounds read low
Procedure, shortened: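 Kinetic fluorescence (2 min after stimulation buffer) measures Tl+ influx through KCNH2 3.1 expressed by viral transduction in U2OS cells; the rate constant is normalized against DMSO controls serving as positive and negative references.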
On the % scale 0 is the no-effect control and ±100 the full control effect.

Structure (SMILES) | activity change
Cc1cccnc1NC(=O)CSc1nnc(COc2ccc(C(C)C)cc2)n1C | 13.2%
O=NN(CCCl)C(=O)NCCc1cccc[n+]1[O-] | -3.54%
O=C(COc1ccc2c3c(c(=O)oc2c1)CCCC3)NCC(O)c1ccccc1 (centres undefined) | 10.4%
COc1ccccc1C(CNC(=O)c1cccc(S(=O)(=O)Nc2ccc(F)cc2)c1)N(C)C (centres undefined) | 0.933%
O=C(Nc1ccccc1-c1ccccc1)c1cccs1 | 3.41%
Cc1ccc2sc(N(CCN(C)C)C(=O)/C=C/c3cccs3)nc2c1C | -90.5% (active)
Cc1nnc(SC(C)C(=O)c2c[nH]c3ccccc23)n1C1CC1 (centres undefined) | -8.46%
CCN(CC)C(=O)C(C)N1c2cccc3cccc(c23)S1(=O)=O (centres undefined) | -7.96%
O[C@@H]1C[C@H](c2ccccc2)N(Cc2cccs2)C[C@H]1n1cc(C2CC2)nn1 | -10.3%
COc1ccc(C(=O)N2CCC(C(=O)Nc3ccc(C)cc3)CC2)cc1 | -27%
COc1cccc(CNCCc2c[nH]c3ccccc23)c1OCc1ccccc1F | -1.51%
COc1ccc(-c2nc(N)ncc2-c2ccc(Cl)cc2)c(O)c1 | -191% (active)
CCN(CC)CCNC(=O)c1ccc(NC(=O)c2cc(-c3ccncc3)nc3ccccc23)cc1 | 4.76%
Cc1ccc(OCc2nnc(SC3CCc4ccccc4C3=O)n2C)cc1 (centres undefined) | -114% (active)
COc1ccc(C(=O)C2CCCN(S(=O)(=O)c3cccc(C)c3)C2)c(C)c1 (centres undefined) | -2.34%
O=C(Nc1c(-c2ccccc2)nc2c(Br)cc(Br)cn12)c1ccco1 | -72.2% (active)
CC(=O)Nc1ccc(NC(=O)CCCNC(=O)c2ccc(Cl)cc2)cc1 | 7.78%
CN(C)CCN(C(=O)CN1C(=O)c2ccccc2C1=O)c1nc2cc3c(cc2s1)OCCO3 | 4.48%
O=C(Nc1nnc(-c2ccccc2)o1)c1cc(-c2cccs2)nc2ccccc12 | -3.38%
CCCCN(C)CCCNC(=O)c1cc(-c2cccs2)nc2ccccc12 | -71.7% (active)
CCC(C)NC(=O)c1ccc(N2CCC3(CC2)OCCO3)c([N+](=O)[O-])c1 (centres undefined) | 15.4%
N#Cc1cccc(NC(=O)CCC2CCCC2)c1 | -4.75%
CCc1cc(C(=O)N(CC)CC(=O)Nc2c(F)cccc2F)sc1C | 6.15%
COc1ccc(S(=O)(=O)N2CCC(C(=O)NCCC(=O)Nc3ccccc3OC)CC2)cc1 | 7.34%
Cc1ccc(C)c(NC(=S)NNC(=O)c2csc(C)c2)c1 | -0.222%
COc1ccc(CCNC(=O)COC(=O)Cc2ccccc2F)cc1 | 8.82%
COc1ccc(-c2csc(Nc3cccc(C)n3)n2)cc1OC | -0.0615%

Structure (SMILES) | activity change
CCCn1c(N)c(C(=O)CSc2nnc(Cc3cccs3)n2C2CC2)c(=O)[nH]c1=O | 7.67%
Nc1cc(C(=O)N2CCN(c3ccccc3Cl)CC2)ccc1N1CC2CC(C1)c1cccc(=O)n1C2 (centres undefined) | 6.28%
CN(C)C(CNC(=O)c1cc(Br)c(Br)s1)c1ccco1 (centres undefined) | -1.59%
C#CCOCCOCCOCCNc1nc(N2CCN(C(=O)[C@H](Cc3ccc(O)cc3)n3cc(C(N)CC(C)C)nn3)CC2)nc(N2CCN(C(=O)[C@H](CCC(=O)O)n3cc(C(N)[C@H](C)CC)nn3)CC2)n1 (some centres undefined) | -84.4% (active)
O=C(Nc1ccncc1)c1c(F)cccc1F | -70.9% (active)
CC1CN(C(=O)CCC(=O)NCc2cccnc2)c2ccccc2O1 (centres undefined) | 27.3%
Cc1noc(/C=C/c2ccco2)c1S(=O)(=O)N1CCC(C(=O)Nc2ccc(Cl)cn2)CC1 | -73.5% (active)
COCC(=O)Nc1c(C(=O)N2CCCC2)oc2ccccc12 | 6.72%
NS(=O)(=O)c1ccc(-c2ccc(/C=C3\SC(=O)NC3=O)o2)cc1 | 14.4%
CCOc1ccc(-c2nc(N)ncc2-c2ccccc2OC)c(O)c1 | -18.2%
COc1cc(CN2CCC(n3nccc3NC(=O)CCCc3ccccc3)CC2)ccc1O | -32.8%
O=S(=O)(c1cccc(C(F)(F)F)c1)N1c2ccccc2-n2cccc2C1c1cccnc1 (centres undefined) | -17.4%
CC(C)N=C1CCCC1C(=S)SSC(=S)C1CCCC1=NC(C)C (centres undefined) | 8.25%
O=c1[nH]c(CN2CCOCC2)nc2scc(-c3ccccc3)c12 | 0.718%
O=C(CNC(=O)N1CC(=O)Nc2ccccc21)Nc1ccc(Br)cc1F | 2.32%
C=CCn1c(SCC(=O)NC23CC4CC(CC(C4)C2)C3)nc(O)cc1=O | 30.9%
COCOCCn1cc(CN2CCS(=O)(=O)N(Cc3ccc(-c4cccc(N(C)C)c4)cc3)C(CC(C)C)C2=O)nn1 (centres undefined) | -1.27%
Cc1ccc(Nc2nc(N)nc(CN3CCN(Cc4ccccc4)CC3)n2)cc1Cl | -99.4% (active)
CCN(CC)C(=O)C1=C(C)N(Cc2ccc(OC)cc2)C(=O)C(CC(=O)NCc2ccco2)C1 (centres undefined) | 22.6%
Cc1ccc(-c2ccc(CN3C(C(C)C)C(=O)N(Cc4cn(CCC5OCCO5)nn4)CCS3(=O)=O)cc2)cc1 (centres undefined) | 0.464%
CC[C@]1(C(=O)OC)[C@H]2C(=O)N(Cc3ccccc3)C(=O)[C@H]2[C@H]2CN=C(SCc3ccc(C#N)cc3)N21 | 4.34%
COCCN(C(=O)COC(=O)Cc1cccc(OC)c1)c1c(N)n(Cc2ccccc2)c(=O)[nH]c1=O | 8.15%
C[C@H](CO)N1C[C@H](C)[C@@H](CN(C)S(=O)(=O)c2ccc(F)cc2)OCc2cnnn2CCCC1=O | -2.94%
O=C1NN(c2ccccc2)C(=O)/C1=C/c1ccc(-c2cccc(C(=O)O)c2)o1 | 28.7%
Cc1cccc(C(=O)NC2CCN(CC(=O)Nc3cccc(Cl)c3)CC2)c1 | -1.48%
CNC(=O)CSc1nnc(CCc2ccccc2)n1-c1ccccc1 | -7.79%
CCN(CC)C(=O)C1=C(C)N(Cc2ccc(C(C)(C)C)cc2)C(=O)C(CC(=O)NCc2cccc3ccccc23)C1 (centres undefined) | -13.1%
